Hit rate of the full screen: of about 5,600 compounds, about 4,100 (73%) were called active. Not shown: some 4% with an inconclusive outcome. The set was probably picked from earlier hits. Only a sample is shown. Unmarked numbers belong to inactive results.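 The calls were made as follows: active = mean replicate inhibition above about 95% and at least 55% of replicates individually reaching it (limit read from the data); inconclusive = only one of the two criteria is met; inactive = neither criterion is met.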

The nature of this assay: blockers of Trypanosoma cruzi growth in host cells – cell-based, NIH3T3 host, beta-gal parasite, luminescence, cherry-pick, confirmation (AID 651739). The conditions noted are these: T. cruzi beta-gal in NIH3T3, GalScreen luminescence, 90 h; at 8.35 µM; hits give high values.
A word on the inhibition: it is the drop in the measured response relative to a control, in per cent. Take `C[C@H](CO)N1C[C@H](C)[C@H](CN(C)Cc2ccc(C(F)(F)F)cc2)Oc2ccc(NS(=O)(=O)c3ccc(Cl)cc3)cc2C1=O`: the inhibition was 106% (active).
Take `COc1ccc(NC(=O)N(C)C[C@@H]2OCCCC[C@@H](C)Oc3ccc(NS(=O)(=O)c4ccc(Cl)cc4)cc3C(=O)N([C@H](C)CO)C[C@H]2C)cc1`: the inhibition is 104% (active).
Under `C[C@H](CO)N1C[C@H](C)[C@@H](CN(C)C(=O)Nc2cc(F)ccc2F)Oc2cc(C#CC3CC3)ccc2S1(=O)=O` stands 108% (active); under `CN1C(=O)c2cc(NC(=O)c3cnccn3)ccc2OC[C@@H]2O[C@@H](CC(=O)N[C@H]3CCN(Cc4ccccc4)C3)CC[C@H]21`, 71.5%; under `OC[C@@H]1Nc2ccc(-c3cccc(F)c3)cc2[C@H]2[C@@H]1CCN2Cc1ccncc1`, 114% (active).
In the case of `CC(C)CC#Cc1ccc2c(c1)O[C@H](CN(C)Cc1ccccc1F)[C@@H](C)CN([C@@H](C)CO)S2(=O)=O`, the inhibition was 96.7% (active).
`COc1ccc(C#Cc2cnc3c(c2)C(=O)N([C@@H](C)CO)C[C@H](C)[C@@H](CN(C)C(C)=O)O3)cc1`: the inhibition is 19.7%.
Under `CCS(=O)(=O)N1CCCCN2[C@@H](CO)[C@@H](c3ccc(-c4ccccc4)cc3)[C@@H]2C1` stands 102% (active); under `OC[C@@H]1[C@H](c2ccc(C#CC3(O)CCCC3)cc2)[C@H]2CN(Cc3cncnc3)CCCCN12`, 99.2% (active).
For the compound `C[C@H]1CN([C@@H](C)CO)C(=O)c2cc(C#CC3CCCCC3)cnc2O[C@H]1CN(C)S(=O)(=O)c1ccccc1`, the inhibition was 108% (active).
Under `C/C=C/c1ccc([C@H]2[C@H]3CN(S(=O)(=O)c4ccccc4)CCCCN3[C@H]2CO)cc1` stands 105% (active); under `CNC[C@H]1OCCCC[C@H](C)Oc2ccc(NC(=O)Nc3c(C)noc3C)cc2C(=O)N([C@H](C)CO)C[C@H]1C`, 104% (active); under `C[C@H](CO)N1C[C@H](C)[C@H](CN(C)Cc2cccnc2)Oc2cc(C#CC3CCCC3)ccc2S1(=O)=O`, 108% (active).
In the case of `O=C(Nc1ccccc1)N1CCCCN2[C@H](CO)[C@@H](c3ccc(C#Cc4ccccn4)cc3)[C@H]2C1`, the inhibition is 90%.
To `Cc1ccc(S(=O)(=O)Nc2ccc3c(c2)C(=O)N([C@H](C)CO)C[C@H](C)[C@H](CN(C)Cc2ccc(Cl)c(Cl)c2)O3)cc1` belongs 102% (active); to `CC(C)(C)[S@@](=O)N1Cc2cc(C(=O)NCc3ccc4c(c3)OCO4)nc(-c3cccc(-c4ccccc4)c3)c2[C@H]1CCO`, 105% (active); to `C[C@H]1CN([C@@H](C)CO)S(=O)(=O)c2ccc(C#CC3CCCC3)cc2O[C@@H]1CN(C)C(=O)c1cccc(F)c1`, 96.6% (active).
Turning to `CCCNC(=O)N1[C@@H]2c3cccc(=O)n3C[C@H]1[C@H](CO)[C@H]2C(=O)NCC(F)(F)F`, the inhibition was 21.5%.
To `C[C@@H]1CN([C@@H](C)CO)S(=O)(=O)c2ccc(-c3cccc(F)c3)cc2O[C@@H]1CN(C)S(=O)(=O)c1ccccc1` belongs 104% (active).
For `C[C@@H]1CN([C@H](C)CO)S(=O)(=O)c2ccc(C#CC3CCCC3)cc2O[C@@H]1CN(C)C(=O)Cc1ccncc1`, the inhibition is 92.6%.
Take `COc1ccc(NC(=O)N2CC[C@@H]3[C@@H](CO)N(C)c4ccc(-c5cccc(F)c5)cc4[C@@H]32)cc1`: the inhibition was 100% (active).
On to `COc1ccc(NC(=O)N(C)C[C@H]2OCCCC[C@H](C)Oc3ccc(NC(=O)Nc4ccc(C(F)(F)F)cc4)cc3C(=O)N([C@@H](C)CO)C[C@@H]2C)cc1`, for which the inhibition was 103% (active).
On to `C[C@@H]1CN([C@@H](C)CO)C(=O)c2cc(NC(=O)Cc3ccccc3)ccc2O[C@@H]1CN(C)Cc1ccc(Oc2ccccc2)cc1`, for which the inhibition was 99.9% (active).
`CC(C)NC(=O)Nc1ccc2c(c1)C(=O)N([C@H](C)CO)C[C@H](C)[C@H](CN(C)C(=O)Nc1ccc(C(F)(F)F)cc1)OCCCC[C@@H](C)O2`: the inhibition was 110% (active).
For the compound `O=C(Nc1ccc2c(c1)[C@@H]1C[C@H](CC(=O)N3CCOCC3)O[C@@H](CO)[C@@H]1O2)c1ccc2c(c1)OCO2`, the inhibition is 13.5%.
Under `C[C@@H]1CN([C@H](C)CO)C(=O)c2cc(NC(=O)Nc3ccc(F)cc3)ccc2O[C@@H](C)CCCCO[C@H]1CN(C)Cc1ccc(Cl)c(Cl)c1` stands 98.3% (active); under `C[C@@H]1CCCCO[C@H](CN(C)C(=O)Nc2ccc(C(F)(F)F)cc2)[C@H](C)CN([C@H](C)CO)C(=O)c2cc(NC(=O)Nc3ccc(C(F)(F)F)cc3)ccc2O1`, 109% (active); under `C[C@H](CO)N1C[C@H](C)[C@H](CN(C)Cc2ccncc2)Oc2cc(-c3ccncc3)ccc2S1(=O)=O`, 92.9%.
In the case of `CN(C)CC#Cc1ccc([C@H]2[C@H]3CN(S(=O)(=O)c4ccccc4F)CCCCN3[C@H]2CO)cc1`, the inhibition was 83.2%.
To `C[C@@H]1CCCCO[C@@H](CN(C)C(=O)Nc2ccc(F)cc2)[C@H](C)CN([C@H](C)CO)C(=O)c2cc(NC(=O)Nc3cccc4ccccc34)ccc2O1` belongs 114% (active); to `COc1ccccc1C#Cc1ccc([C@@H]2[C@H](CO)N3CCCCN(C(=O)C4CCCC4)C[C@@H]23)cc1`, 99.8% (active).
As for `CC(C)C#Cc1ccc([C@H]2[C@H](CO)N3CCCCN(C(=O)NC(C)C)C[C@@H]23)cc1`, the inhibition is 103% (active).
Regarding `N#C[C@@H]1[C@@H](c2ccccc2)[C@@H](CO)N1C(=O)Cc1ccccc1`, the inhibition was 78.3%.
Under `COc1ccc(-c2ccc([C@H]3[C@H]4CN(C(=O)c5ccc6c(c5)OCO6)CCCCN4[C@H]3CO)cc2)cc1` stands 106% (active); under `C[C@@H]1CN([C@H](C)CO)S(=O)(=O)c2ccc(C#CC3CCCC3)cc2O[C@@H]1CN(C)Cc1cccnc1`, 98.8% (active); under `Cc1cccc(-c2ccc([C@@H]3[C@@H](CO)N4CCCCN(S(=O)(=O)c5cccs5)C[C@H]34)cc2)c1`, 106% (active).
Under `COc1ccccc1C#Cc1ccc([C@H]2[C@H](CO)N3CCCCN(C(=O)C4CCC4)C[C@@H]23)cc1` stands 114% (active); under `Cc1ccc(S(=O)(=O)N(C)C[C@@H]2Oc3ncc(-c4cc5ccccc5o4)cc3C(=O)N([C@H](C)CO)C[C@@H]2C)cc1`, 105% (active).
Consider `CC(C)NC(=O)Nc1ccc2c(c1)C(=O)N([C@@H](C)CO)C[C@H](C)[C@H](CN(C)S(=O)(=O)c1ccc(Cl)cc1)OCCCC[C@H](C)O2`, for which the inhibition was 104% (active).
To `CCC(=O)N1CCCCN2[C@H](C1)[C@@H](c1ccc(/C=C/c3ccccc3)cc1)[C@@H]2CO` belongs 102% (active); to `CC(=O)N1CC[C@@H]2[C@H](CO)Nc3ccc(C#Cc4ccccc4F)cc3[C@@H]21`, 70.2%; to `N#C[C@@H]1[C@H](c2ccc(C#Cc3cccc(F)c3)cc2)[C@@H](CO)N1C(=O)C1CCCC1`, 103% (active).
In the case of `CCCC#Cc1ccc2c(c1)O[C@H](CN(C)C(=O)CC)[C@@H](C)CN([C@H](C)CO)S2(=O)=O`, the inhibition was 99.3% (active).
To `C[C@@H]1CN([C@H](C)CO)C(=O)c2cc(NC(=O)Nc3ccc(F)cc3)ccc2O[C@@H](C)CCCCO[C@@H]1CN(C)CC1CCCCC1` belongs 90.7%.
To `COc1ccc(CN(C)C[C@H]2Oc3ccc(NS(=O)(=O)c4ccc(Cl)cc4)cc3CC(=O)N([C@@H](C)CO)C[C@H]2C)cc1` belongs 100% (active); to `N#Cc1ccc(-c2ccc3c(c2)[C@@H]2[C@@H](CCN2C(=O)Cc2ccncc2)[C@@H](CO)N3)cc1`, 112% (active).
Take `COc1ccc(S(=O)(=O)N(C)C[C@H]2Oc3c(NC(=O)Nc4cccc5ccccc45)cccc3C(=O)N([C@@H](C)CO)C[C@H]2C)cc1`: the inhibition was 98.8% (active).
To `Cc1cc(C(=O)Nc2cccc3c2O[C@@H](CN(C)Cc2ccc(C(=O)Nc4ccccc4N)cc2)[C@H](C)CN([C@@H](C)CO)C3=O)n(C)n1` belongs 105% (active); to `O=C(c1ccccn1)N1CC[C@@H]2[C@H]1c1cc(-c3ccccc3)ccc1N[C@@H]2CO`, 107% (active); to `CCCNC(=O)N(C)C[C@@H]1Oc2ncc(C#Cc3ccccc3F)cc2C(=O)N([C@@H](C)CO)C[C@H]1C`, 112% (active).
Turning to `C[C@H](O)C#Cc1ccc([C@H]2[C@H]3CN(S(=O)(=O)Cc4ccccc4)CCCCN3[C@H]2CO)cc1`, the inhibition is 72.1%.
To `CCC(=O)N1CCCCN2[C@H](C1)[C@@H](c1ccc(-c3ccc(F)cc3)cc1)[C@@H]2CO` belongs 60.2%; to `C[C@@H]1CN([C@@H](C)CO)C(=O)c2cc(NC(=O)Nc3ccc4c(c3)OCO4)ccc2O[C@@H]1CN(C)Cc1ccc(Oc2ccccc2)cc1`, 101% (active).
To `CN(C)C(=O)c1ccc(-c2ccc([C@H]3[C@@H](CO)N4CCCCN(CC5CC5)C[C@H]34)cc2)cc1` belongs 90%; to `COc1ccc(NC(=O)Nc2ccc3c(c2)C(=O)N([C@H](C)CO)C[C@H](C)[C@H](CN(C)S(=O)(=O)c2ccc(Cl)cc2)OCCCC[C@H](C)O3)cc1`, 104% (active).
With `O=C(c1cccc(F)c1)N1CC[C@@H]2[C@@H](CO)Nc3ccc(C#Cc4cccc(F)c4)cc3[C@@H]21`, the inhibition is 106% (active).
Under `O=S(=O)(c1ccccc1)N1CC[C@@H]2[C@@H](CO)Nc3ccc(C#Cc4cccc(F)c4)cc3[C@@H]21` stands 100% (active); under `C[C@@H]1CN([C@@H](C)CO)C(=O)CCCn2cc(nn2)CO[C@@H]1CN(C)S(=O)(=O)c1ccccc1F`, -12.9%.
With `O=C(c1ccccc1F)N1C[C@H]2[C@@H](c3ccccc31)[C@@H](CO)N2C(=O)c1ccc(F)cc1`, the inhibition is 46.6%.

These data come from PubChem BioAssay AID651739 (Broad Institute, 2012).
